Test results reported in PubChem BioAssay (Tox21).
Records with an inconclusive call do not appear. The source made the active and inactive calls. The call rests on the fitted dose curve; in most records, active means well fitted cell-killing curve with a large enough effect in the repeat runs; inconclusive means weak or mixed curves, or effect the other way; inactive means flat fitted curve, though single readings scatter.

experiment: qHTS assay to identify small molecule antagonists of the constitutive androstane receptor (CAR) signaling pathway - cell viability counter screen (AID 1224837); conditions: HepG2-CYP2B6-hCAR viability, CellTiter-Fluor, 23 h, co-treated with 50 nM CITCO; series mostly up to 92.4 µM; further: nearly all actives have a fitted effect of over 45% in size
From the text: National Center for Advancing Translational Sciences [NCATS]
NIH Chemical Genomics Center [NCGC]
U.S. Environmental Protection Agency [EPA]
National Institutes of Environmental Health Sciences [NIEHS]
National Toxicology Program [NTP]
U.S. Food and Drug Administration [FDA]
The constitutive androstane receptor (CAR) is a nuclear receptor which regulates multiple drug metabolizing enzymes (DMEs) and transporters. Activating CAR will generally increase the transcription and subsequent translation of CYP2B6 and CYP3A4. These two DMEs represent about 50% of the drug metabolizing potential in the body. When CAR is deactivated, the metabolizing potential in the body will decrease, subsequently increasing the toxicity in the body or lowering the therapeutic potential of a pro-drug. Recently, there have also been studies performed indicating CARs role in energy metabolism and cancer therapy. Therefore, inhibiting CARs activity could have a potential effect on diabetes and cancer. Identifying environmental toxins and compounds which modulate CAR, through the use of the Tox21 10K compound collection, will be an important step in determining the toxicity and potential therapeutic effects these factors will have on the human body. To differentiate true CAR antagonists from cytotoxic substances, the assay is multiplexed with a cell viability assay.
Tox21 Assay Protocol Summary:
A double-stable (hCAR and CYP2B6-2.2kb) transfected cell line, derived from human hepatoma (HepG2) cells, was utilized for the duration of the quantitative high-throughput screens. The HepG2-CYP2B6-hCAR cells were dispensed at 2500 cells/4 uL/well in 1536-well white solid bottom plates using a Multidrop Combi. After the assay plates were incubated at 37 C/5% CO2 for 4 hrs, 23 nL of compounds at 15 concentrations (from 5-48 columns) or positive control (from 1 to 4 columns) were transferred to the assay plates using a Pintool station. One uL of CITCO (final concentration = 50 nM) was added, using a Flying Reagent Dispenser, inside each well. After a 23 hr incubation period at 37 C/5% CO2, 1 uL of CellTiter-Fluor reagent was added into each well of the assay plates using a Flying Reagent Dispenser. The fluorescence intensity in the plates was then measured using a ViewLux plate reader.
On the % scale 0 is the no-effect control and ±100 the full control effect.

Compound | outcome | activity change, negative = cytotoxicity
Cc1ccccc1C(N)=O | inactive | 
CC1c2ccccc2CN1NC(=O)c1ccc(Cl)c(S(N)(=O)=O)c1 (stereo not given) | inactive | 
CN(C)CCCCl | inactive | 
O=C(CCCl)NCCc1ccccc1 | inactive | 
COP(=O)(O)OP(=O)(O)OC | inactive | 
ONc1ccccc1 | inactive | 
C=CC/C=C/C | inactive | 
COC(=O)CCCCC(CCSS/C(CCO)=C(\C)N(C=O)Cc1cnc(C)nc1N)SC(C)=O (stereo not given) | inactive | 
CC(C)NCC(O)c1ccc2ccccc2c1 (stereo not given) | inactive | 
Cc1c(NC(=O)c2cccnc2)c(=O)n(-c2ccccc2)n1C | inactive | 
OCC1CCC(CO)CC1 (stereo not given) | inactive | 
Cc1c(N)cccc1Cl | inactive | 
CC(=O)OC1CCCCC1C(C)(C)C (stereo not given) | inactive | 
COc1cc2c(cc1OC)CN(C(=O)[C@H](C)N[C@@H](CCc1ccccc1)C(=O)O)[C@H](C(=O)O)C2 | inactive | 
O=C=NCC1CCCC(CN=C=O)C1 (stereo not given) | inactive | 
c1ccc(-c2nn[nH]n2)cc1 | inactive | 
CCCc1ccc(O)cc1 | inactive | 
CC1=C(O)C(=O)C(C)O1 (stereo not given) | inactive | 
CCCCCCCCCOC(=O)CCCCC(=O)OCCCCCCC | inactive | 
Cc1ccnc(N)c1 | inactive | 

Compound | outcome | activity change, negative = cytotoxicity
CC(C)NC(=O)c1ccc(C=O)cc1 | inactive | 
CC(=O)O[C@H]1C[C@@H]2CC[C@@]1(C)C2(C)C | inactive | 
COc1cc(OC)nc(O[C@H](C(=O)O)C(OC)(c2ccccc2)c2ccccc2)n1 | inactive | 
O=C(CCCCC(=O)Nc1c(I)cc(I)c(C(=O)O)c1I)Nc1c(I)cc(I)c(C(=O)O)c1I | inactive | 
NCc1ccc(S(N)(=O)=O)cc1 | inactive | 
CCOCCOCC | inactive | 
CO/N=C(/C(=O)N[C@@H]1C(=O)N2C(C(=O)[O-])=C(C[n+]3ccn4ncccc43)CS[C@H]12)c1nsc(N)n1 | inactive | 
Cc1ccc(C)c([N+](=O)[O-])c1 | inactive | 
C=C(C)[C@@H]1CC=C(C)C(=O)C1 | inactive | 
CC(O)CC(C)O (stereo not given) | inactive | 
CC(=O)c1cc(C)oc1C | inactive | 
Cc1cc(-c2ccccc2)nnc1NCCN1CCOCC1 | inactive | 
CC(=O)OCC(=O)Nc1cc(C#N)cc(NC(=O)COC(C)=O)c1Cl | inactive | 
N[C@@H](CSCCCO)C(=O)O |  | 10% [at 19 µM] (inactive)
CCCCCCCCCOC(=O)c1ccccc1C(=O)OCCCCCCCCC | inactive | 
CCCCCCCCCCCCCCC(=O)NC(CO)CCCCCCCCCCCCCC (stereo not given) | inactive | 
CC(=O)CCC1=C(C)CCCC1(C)C | inactive | 
CCCCCC(C)O (stereo not given) | inactive | 
CC12CCC(C1)C(C)(C)C2O (stereo not given) | inactive | 
OC[C@@H](O)C(O)[C@@H](O)CO (stereo not given in full) | inactive | 
